These results are taken from the antibiotic and cytotoxicity screens of Wong et al. (2023).

Hit rate of the full screen: of about 39,000 compounds, about 1,500 (3.8%) were called active. The sample as a whole holds a higher share of actives than the screen did.

In the experiment the test system is HSkMC (human skeletal muscle cells). As to the kind of experiment: cytotoxicity call (relative viability < 0.9). As to conditions: 10 µM.
Take `C[C@H](CO)N1C[C@H](C)[C@H](CN(C)S(=O)(=O)c2ccccc2)Oc2ccc(NS(=O)(=O)c3ccccc3)cc2CC1=O`: the cytotoxicity call is “inactive”. For `C[C@H](CO)N1C[C@H](C)[C@H](CN(C)C(=O)Nc2cccc3ccccc23)OCc2cnnn2CCCC1=O`, the cytotoxicity call was “inactive”.

As to `C[C@@H]1CCCCO[C@H](CN(C)Cc2ccc(C(F)(F)F)cc2)[C@H](C)CN([C@H](C)CO)C(=O)c2cc(NC(=O)c3ccccc3)ccc2O1`, the cytotoxicity call was “inactive”. In the case of `Cn1nnc2c1[C@H](COCC1CC1)CN(C(=O)CS(C)(=O)=O)C2`, the cytotoxicity call is “inactive”.

`Nc1ncnc(Cl)c1N`: the cytotoxicity call is “inactive”.

`C[C@H](CO)N1C[C@H](C)[C@@H](CN(C)C(=O)Nc2ccc(F)cc2)OCCCC[C@H](C)Oc2ccc(NC(=O)Nc3cccc4ccccc34)cc2C1=O`: the cytotoxicity call is “inactive”. In the case of `C=CC(=O)N[C@@H]1c2ccccc2C[C@@H]1O`, the cytotoxicity call is “inactive”. The result for `C[C@@H]1CN([C@@H](C)CO)C(=O)c2cccc(NS(=O)(=O)c3cn(C)cn3)c2O[C@H]1CN(C)C(=O)Nc1ccccc1` reads “inactive”; that for `C[C@H]1CN([C@@H](C)CO)C(=O)c2cccc(NS(=O)(=O)c3cn(C)cn3)c2O[C@H]1CN(C)S(=O)(=O)c1ccc(F)cc1`, “inactive”. Regarding `O=C(NC1CCN(CCCCC2(C(=O)NCC(F)(F)F)c3ccccc3-c3ccccc32)CC1)c1ccccc1-c1ccc(C(F)(F)F)cc1`, the cytotoxicity call was “active”.

Take `O=C(C[C@H]1CC[C@@H]2[C@H](COC[C@@H](O)CN2S(=O)(=O)c2cccc(Cl)c2)O1)N1CCOCC1`: the cytotoxicity call is “inactive”. Consider `C[C@@H]1CN([C@H](C)CO)C(=O)c2cc(N(C)C)ccc2O[C@@H](C)CCCCO[C@H]1CN(C)C(=O)Nc1ccc(C(F)(F)F)cc1`, for which the cytotoxicity call was “inactive”. As for `C[C@@H]1CN([C@@H](C)CO)C(=O)c2cccc(NC(=O)Nc3ccc(F)cc3)c2O[C@H]1CN(C)CC1CCCCC1`, the entry is “inactive”; as for `C[C@@H]1CCCCO[C@@H](CN(C)Cc2ccc3c(c2)OCO3)[C@@H](C)CN([C@@H](C)CO)C(=O)c2cc(NC(=O)Cc3ccccc3)ccc2O1`, “inactive”.

Take `C[C@@H]1CN([C@H](C)CO)C(=O)Cc2cc(NC(=O)CCN3CCOCC3)ccc2O[C@@H]1CN(C)Cc1ccccc1`: the cytotoxicity call is “inactive”. For the compound `CCC(=O)Nc1ccc2c(c1)OC[C@@H](C)N(C(=O)CN1CCOCC1)C[C@H](C)[C@@H](OC)CN(C)C2=O`, the cytotoxicity call was “inactive”.

Consider `CC1(C)CC[C@]2(C(=O)O[C@H]3O[C@@H](CO)[C@@H](O)[C@@H](O)[C@@H]3O)CC[C@]3(C)C(=CC[C@H]4[C@@]5(C)C[C@@H](O)[C@H](O[C@H]6O[C@H](C(=O)O)[C@@H](O)[C@@H](O)[C@@H]6O)C(C)(C)[C@@H]5CC[C@]43C)[C@@H]2C1`, for which the cytotoxicity call is “inactive”.

In the case of `Cc1ccc(S(=O)(=O)Nc2ccc3c(c2)C(=O)N([C@H](C)CO)C[C@@H](C)[C@H](CN(C)Cc2ccccc2)OCCCC[C@@H](C)O3)cc1`, the cytotoxicity call was “inactive”. As for `Cc1ccc(S(=O)(=O)Nc2ccc3c(c2)CC(=O)N([C@@H](C)CO)C[C@H](C)[C@H](CN(C)Cc2ccc(Oc4ccccc4)cc2)O3)cc1`, the entry is “active”.
